Read-out in assay [1]: Tissue Factor, F3 (gene 2152)
Put plainly: BSK_CASM3C_TissueFactor: BioMAP Diversity Plus: CASM3C Assay for Tissue Factor Biomarker Activity (AID 2283052).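 Also: cell surface tissue factor protein level read by ELISA.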 Conditions: primary human coronary artery smooth muscle cells; actives raise or lower the signal.

Read-out in assay [2]: Interferon-gamma inducible Protein 10 (IP10), CXCL10 (gene 3627)
Put plainly: BSK_hDFCGF_IP10: BioMAP Diversity Plus: hDFCGF Assay for Interferon-gamma inducible Protein 10 (IP10) Biomarker Activity (AID 2283053). Conditions: primary human foreskin fibroblasts; actives raise or lower the signal. A digest of the protocol:
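ELISA quantification of IP-10 after a 24 h chemical exposure of human dermal foreskin fibroblast primary cultures. Both increases and decreases versus DMSO fitted.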

Read-out in assay [3]: Urokinase-type plasminogen activator receptor (uPAR), PLAUR (gene 5329)
Put plainly: BSK_CASM3C_uPAR: BioMAP Diversity Plus: CASM3C Assay for Urokinase-type plasminogen activator receptor (uPAR) Biomarker Activity (AID 2283054).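 Also: cell-surface uPAR protein level quantified by ELISA.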 Conditions: primary human coronary artery smooth muscle cells; actives raise or lower the signal.

Read-out in assay [4]: Vascular cell adhesion molecule 1 (VCAM1), VCAM1 (gene 7412)
Put plainly: BSK_CASM3C_VCAM1: BioMAP Diversity Plus: CASM3C Assay for Vascular cell adhesion molecule 1 (VCAM1) Biomarker Activity (AID 2283055).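 Also: VCAM-1 protein level quantified by ELISA on the cells.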 Particulars: primary human coronary artery smooth muscle cells; actives raise or lower the signal.

Read-out in assay [5]: Collagen III, COL3A1 (gene 1281)
As to the kind of experiment: BSK_hDFCGF_CollagenIII: BioMAP Diversity Plus: hDFCGF Assay for Collagen III Biomarker Activity (AID 2283056). Conditions: primary human foreskin fibroblasts; actives raise or lower the signal. The method in brief: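 ELISA readout of Collagen III in human dermal (foreskin) fibroblasts, taken 24 h post-treatment. Gain or loss relative to DMSO vehicle fitted in both directions.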

Read-out in assay [6]: Epidermal growth factor receptor (EGFR), EGFR (gene 1956)
Put plainly: BSK_hDFCGF_EGFR: BioMAP Diversity Plus: hDFCGF Assay for Epidermal growth factor receptor (EGFR) Biomarker Activity (AID 2283057). Conditions: primary human foreskin fibroblasts; actives raise or lower the signal. The method in brief: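 EGFR levels by ELISA in human dermal fibroblast cultures, 24 h post-treatment, fitted bidirectionally versus DMSO. Parallel wells stained with sulforhodamine B to detect overt cytotoxicity.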

Read-out in assay [7]: Interleukin-8 (IL8), CXCL8 (gene 3576)
As to the kind of experiment: BSK_hDFCGF_IL8: BioMAP Diversity Plus: hDFCGF Assay for Interleukin-8 (IL8) Biomarker Activity (AID 2283058). Conditions: primary human foreskin fibroblasts; actives raise or lower the signal. The method in brief:
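IL-8 levels read by ELISA at 24 hours after dosing human skin fibroblast cultures. Parallel SRB staining assessed overt cytotoxicity, and gain or loss of signal was fitted against DMSO control.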

Assay [8] in a line: BSK_hDFCGF_Proliferation: Cell Proliferation Assessment in the BioMAP Diversity Plus: hDFCGF Assay (AID 2283059).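 Also: curves fitted for both rise and fall of signal versus DMSO baseline.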 Conditions: primary human foreskin fibroblasts. The method in brief:
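Total protein read at 560 nm after 0.1% SRB staining of TCA-fixed human skin fibroblasts, […]. Activity is fitted in both directions relative to DMSO as baseline.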

Read-out in assay [9]: Macrophage colony-stimulating factor (MCSF), CSF1 (gene 1435)
As to the kind of experiment: BSK_hDFCGF_MCSF: BioMAP Diversity Plus: hDFCGF Assay for Macrophage colony-stimulating factor (MCSF) Biomarker Activity (AID 2283060). Particulars: primary human foreskin fibroblasts; actives raise or lower the signal. A digest of the protocol:
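M-CSF levels read by ELISA at 24 h post-dosing in human skin fibroblasts. Parallel cultures stained with SRB assessed cytotoxicity at the same time point; response fitted in both directions against the DMSO baseline.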

The nature of assay [10]: BSK_hDFCGF_SRB: Viability Assessment in the BioMAP Diversity Plus: hDFCGF Assay (AID 2283061).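 Also: cells exposed to compound for 24 h before the read.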 Particulars: primary human foreskin fibroblasts. A digest of the protocol:
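Viability was read as total protein: after 10% TCA fixation, wells were stained with 0.1% sulforhodamine B and read at 560 nm. Primary human foreskin fibroblasts were dosed for 24 h, with bidirectional fitting versus DMSO.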

Active and inactive are the calls of the source. The calls were made as follows: active = hit-call score of the fitted dose curve at least 0.9, where 1 is the maximum; inactive = score below 0.9.

Regarding `C[N+](C)(C)CC1CO1` (stereo not given), the result in assay [1], in assay [2], in [3], in assay [4], in assay [5] and in assay [6] was inactive. Moreover, the outcome in assay [7], in assay [8], in assay [9] and in assay [10] was inactive.

Take `N#CC(Br)(Br)C(N)=O`: the outcome in [1], in assay [2], in assay [3], in assay [4], in [5] and in assay [6] was inactive. Further, the outcome in [7], in assay [8], in assay [9] and in [10] was inactive.

With `c1ccc2c(c1)oc1ccccc12`, the outcome in assay [1], in assay [2], in assay [3], in assay [4], in assay [5] and in assay [6] was inactive. The result in assay [7], in assay [8], in [9] and in assay [10] was inactive.

Consider `Oc1ccccc1Cl`, for which the outcome in assay [1], in assay [2], in assay [3], in assay [4], in [5] and in assay [6] was inactive. For the same compound, the outcome in [7], in assay [8], in [9] and in [10] was inactive.

One may read the AC50 as the concentration at which the activity in the assay is half-maximal. `CC(C)(OOC(C)(C)c1ccccc1)c1ccccc1`: the AC50 in assay [1] was 20 µM (active); in assay [2] it was 37.9 µM (active); in [5], 12.8 µM (active); in [7], 36.2 µM (active); in assay [8], 14.9 µM (active); in [10], 29.1 µM (active). Further, the outcome in assay [3], in [4], in assay [6] and in assay [9] was inactive.

On to `CCCCCCCCn1sccc1=O`, for which the AC50 in assay [1] is 14.2 µM (active); in assay [2], 0.626 µM (active); in assay [3], 11.5 µM (active); in assay [4], 9.3 µM (active); in assay [5], 2.42 µM (active); in assay [7] it was 1.62 µM (active). Besides, the results for the AC50 in assay [8], in [9] and in assay [10] were 0.405 µM (active), 1.07 µM (active) and 1.73 µM (active), respectively. For the same compound, in assay [6], the outcome was inactive.

As for `CO[C@@H]1[C@H](OC(=O)NC(=O)CCl)CC[C@]2(CO2)[C@H]1[C@@]1(C)O[C@@H]1CC=C(C)C`, the result in assay [1] and in [3] was inactive. In addition, the half-maximal activity concentration (AC50) in [2] was 5.48 µM (active); in [4] it was 6.2 µM (active); in assay [5], 2.63 µM (active); in assay [6], 9.51 µM (active); in assay [7], 11.5 µM (active); in assay [8], 2.28 µM (active). The AC50 in assay [9] is 6.58 µM (active); in assay [10] it was 9.25 µM (active).

For the compound `O=C(O)C1C2CCC(O2)C1C(=O)O` (stereo not given), the result in assay [1], in [2], in assay [3], in assay [4], in assay [6] and in [7] was inactive. In addition, the result in [9] and in [10] was inactive. Besides, the concentration at half-maximal activity (AC50) in assay [5] is 24.3 µM (active); in assay [8], 18.6 µM (active).

Consider `CC(C)(C)OOC(C)(C)CCC(C)(C)OOC(C)(C)C`, for which the outcome in assay [1], in assay [2], in assay [3], in assay [4], in assay [5] and in [6] was inactive. The result in assay [7], in assay [9] and in [10] was inactive. Moreover, the concentration at half-maximal activity (AC50) in [8] is 31.3 µM (active).

As to `OCCOCCO`, the result in [1], in assay [2], in assay [3], in assay [4], in [5] and in [6] was inactive. For the same compound, the outcome in assay [7], in [8], in assay [9] and in assay [10] was inactive.

With `CC(C)COC(=O)c1ccccc1C(=O)OCC(C)C`, the result in assay [1], in assay [3], in assay [4], in assay [6], in assay [7] and in assay [8] was inactive. The result in [10] was inactive. Further, the values for the AC50 in assay [2], in assay [5] and in assay [9] were 30.3 µM (active), 23.9 µM (active) and 14.4 µM (active), respectively.

Regarding `Nc1ccc(N=Nc2ccccc2)cc1`, the result in assay [1], in assay [4], in [6], in assay [7], in [9] and in assay [10] was inactive. Further, the half-maximal activity concentration (AC50) in assay [2] is 29.3 µM (active); in assay [3] it was 3.9 µM (active); in [5], 20 µM (active); in assay [8], 8 µM (active).

Regarding `CC(O)CCO` (stereo not given), the result in assay [1], in [2], in assay [3], in assay [4], in assay [5] and in assay [6] was inactive. The outcome in [7], in [8], in assay [9] and in assay [10] was inactive.

`Cn1cc(-c2ccccc2)c(=O)c(-c2cccc(C(F)(F)F)c2)c1`: the outcome in assay [1], in assay [2], in assay [4], in assay [5], in assay [6] and in [7] was inactive. Further, the outcome in assay [8], in assay [9] and in [10] was inactive. The concentration at half-maximal activity (AC50) in [3] was 5.18 µM (active).

Consider `ClC1=C(Cl)[C@]2(Cl)[C@H]3[C@H]([C@@H]4C=C[C@H]3C4)[C@@]1(Cl)C2(Cl)Cl`, for which the outcome in [1] and in assay [6] was inactive. For the same compound, the AC50 is 19.3 µM (active) in assay [2]; 32 µM (active) in [3]; 38.9 µM (active) in [4]; 13.7 µM (active) in assay [5]; 31.3 µM (active) in [7]; 5.71 µM (active) in [8]. The AC50 is 16.3 µM (active) in [9] and 10.3 µM (active) in assay [10].

For `CCC(C)c1ccc(O)cc1` (stereo not given), the result in assay [1], in assay [2], in assay [3], in assay [4], in assay [5] and in [6] was inactive. Moreover, the outcome in assay [7], in assay [8], in assay [9] and in [10] was inactive.

`Cc1ccc(N)c(N)c1`: the result in [1], in [3], in assay [6], in [7], in [9] and in assay [10] was inactive. The concentration at half-maximal activity (AC50) in [2] is 3.97 µM (active); in [4], 8.46 µM (active); in [5] it was 6.88 µM (active); in [8], 14.7 µM (active).

Regarding `Nc1ccc(Cc2ccc(N)cc2)cc1`, the outcome in assay [1], in assay [2], in assay [3], in assay [4], in [5] and in assay [6] was inactive. Moreover, the outcome in assay [7], in assay [8], in assay [9] and in assay [10] was inactive.

For the compound `Brc1ccc(Oc2ccccc2)cc1`, the result in assay [1], in assay [2], in [3], in assay [4], in [5] and in [6] was inactive. The result in assay [7], in assay [8], in assay [9] and in assay [10] was inactive.

`ClC1=C(Cl)C2(Cl)C3C(Cl)C=CC3C1(Cl)C2(Cl)Cl` (stereo not given): the AC50 in [1] is 29.3 µM (active); in assay [2], 8.86 µM (active); in [3] it was 31.8 µM (active); in assay [4] it was 30.2 µM (active); in assay [5], 6.97 µM (active); in [7] it was 11.4 µM (active). In addition, the concentration at half-maximal activity (AC50) in assay [8] was 10.3 µM (active); in [9], 9.47 µM (active); in [10], 11.2 µM (active). Further, the result in assay [6] was inactive.

Regarding `Cc1cccc(N)c1N`, the result in [1], in assay [2], in [3], in assay [5], in assay [6] and in assay [7] was inactive. The outcome in assay [8] and in assay [10] was inactive. Further, the AC50 in [4] is 13.8 µM (active); in assay [9] it was 0.853 µM (active).
